# Source: PubChem BioAssay (National Center for Advancing Translational Sciences (NCATS))
# D2 ag-1: human D2 receptor agonism in beta-arrestin assay; P14416; DiscoveRx PathHunter D2 beta-arrestin, luminescence, 90 min; 100% = 57 uM dopamine signal; activation, % (test concentration not listed); hit rate 0.084% among 360,000; AID 624465; in the data active = activation above about 40%; inconclusive = between about 15% and that limit
# Target sequence (P14416 whole entry, looked up): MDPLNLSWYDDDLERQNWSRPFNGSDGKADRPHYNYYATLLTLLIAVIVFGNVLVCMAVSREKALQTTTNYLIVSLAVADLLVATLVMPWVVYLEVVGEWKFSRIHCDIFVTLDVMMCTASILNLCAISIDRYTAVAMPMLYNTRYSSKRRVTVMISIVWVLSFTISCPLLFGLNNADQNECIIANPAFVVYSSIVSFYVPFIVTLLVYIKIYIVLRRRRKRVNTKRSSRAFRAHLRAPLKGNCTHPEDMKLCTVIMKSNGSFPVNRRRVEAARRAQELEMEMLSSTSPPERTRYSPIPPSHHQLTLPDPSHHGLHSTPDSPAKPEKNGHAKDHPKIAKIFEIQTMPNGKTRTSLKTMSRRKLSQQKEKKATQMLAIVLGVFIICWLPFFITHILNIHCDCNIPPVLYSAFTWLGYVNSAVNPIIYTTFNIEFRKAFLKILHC
#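 DiscoveRx PathHunter D2 beta-arrestin cells (2,100/well) attached overnight, then compound-stimulated 90 min at 37 C in HBSS/10 mM HEPES/0.1% Tween-20 buffer; beta-galactosidase complementation read by luminescence after 1 h at ambient temperature. Dopamine 57 uM final (EC100) as control.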
# D2 antag: D2 dopamine receptor (human) antagonism. P14416. HEK293 TREx D2 cells, calcium flux, dopamine EC80. inhibition, % at 10 µM. hit rate 2% among 340,000. AID 485344; in the data active = inhibition above about 30%; inactive = below that, where a call was filed
#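 HEK293 T-REx D2 cells, tet-induced, calcium dye no-wash. Cpd pintool add, 180 s kinetic, then EC80 DA, 180 s kinetic. Ca flux read.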
# D2 PAM-1: human D2 receptor positive allosteric modulation | P14416 | hit rate 0.23% among 360,000 | potentiation, % (test concentration not listed) | DiscoveRx D2 beta-arrestin cells, luminescence, 90 min; 100% = 57 uM dopamine signal; in the data active = potentiation above about 50%; inconclusive = mostly about 30% to 49%
#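 PathHunter D2 cells, attached overnight at 37 deg C, received compound in DMSO plus dopamine at EC20 (50 nM final) for 90 min at 37 deg C. Beta-arrestin recruitment was read as luminescence after 1 h with detection reagent at ambient temperature.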
# D2 ag-2: D2 dopamine receptor (human) agonism; HEK293 T-REx D2 cells, calcium flux agonist mode; P14416; activation, % at 2 µM; hit rate 0.53% among 340,000;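 active = activation over 3 SD above normal in the single-dose calcium agonist read, cut at about 30% in these data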
#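 Agonism scored from kinetic calcium signal (1 read/sec, 180 s) following compound pin transfer, after a 10 s baseline. Cells: HEK293 Trex line expressing inducible D2 receptor coupled to calcium, dye-loaded after overnight culture at 30 C.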
# D2 PAM-2: positive allosteric modulators of human D2 dopamine receptor. hit rate 0.34% among 340,000. potentiation, % at 10 µM. P14416. AID 485347. HEK293 T-REx D2, calcium flux, EC20 dopamine potentiation;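 active = potentiation over 3 SD above the plate norm, cut at about 30% in these data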
#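 Potentiation of an EC20 dopamine calcium response measured kinetically over 180 s, after a preceding 180 s compound-only read flagging agonists. Cells: inducible Hek293 Trex D2 line, 4000/well, cultured overnight at 30 C before dye loading.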
# Hits are given with their value; . = inactive; ? = inconclusive; / = no result shown. Most compounds without a hit are left out; they make up all but 2.4% or so of the library.
SMILES,D2 ag-1,D2 antag,D2 PAM-1,D2 ag-2,D2 PAM-2
CC(Nc1oc(-c2ccc(COc3ccccc3)o2)nc1C#N)c1ccccc1 (configuration not stated),/,/,/,.,.
CC1CN(C(=O)Nc2ccc(C(=O)NCc3cccc(F)c3)cc2)c2ccccc2S1 (configuration not stated),/,/,/,.,.
Cc1ccc(S(=O)(=O)N2CCOCC2)cc1C(=O)N1CCOCC1,.,/,.,/,.
CN(C)CCCNc1oc(-c2ccccc2Cl)nc1S(=O)(=O)c1ccccc1,.,86.0,.,.,.
CCC(C)NC(=O)Cn1c(=O)ccc2cc(S(=O)(=O)N3CCCC3)ccc21 (configuration not stated),/,/,/,.,.
Cn1c(SCc2nc3ccccc3c(=O)[nH]2)nc2ccccc21,.,.,.,.,.
CCN(c1cccc(C)c1)S(=O)(=O)c1nnc(NC(=O)C2CCCCC2)s1,/,/,/,.,.
CCC(=O)Nc1cccc(NC(=O)c2ccc(C)cc2Cl)c1,.,34.6,.,.,.
O=C(Nc1ccccc1)c1cccc(N2C(=O)C3C4C=CC(C5CC45)C3C2=O)c1 (configuration not stated),.,32,.,.,.
Cc1cc(C)c(S(=O)(=O)NCCOc2ccccc2)c(C)c1-n1cnnn1,.,.,.,.,41
Cc1cccc2c1N(CCOc1ccccc1Cl)C(=O)C2=O,.,30.4,.,.,.
O=C(Nc1ccccc1C(F)(F)F)N1CCC(N2CCCCC2)CC1,.,.,.,.,.
Cc1ccc(CNC(=O)c2ccc(N3CCC4(CC3)CC(c3ccccc3)=NO4)c([N+](=O)[O-])c2)cc1,.,45,.,.,.
O=C(COC(=O)Cn1nc(-c2ccccc2)oc1=O)Nc1ccc(F)cc1,.,.,65,.,.
Cc1ccc(C(C)C)c(OCCCN2CCc3ccccc3C2)c1,.,30.5,.,.,.
Cc1ccc(NC(=O)c2cc([N+](=O)[O-])ccc2NCc2cccnc2)cc1,.,33,.,.,.
Cc1cc2nc3s/c(=C/c4ccc(-c5ccccc5C(=O)O)o4)c(=O)n3c2cc1C,.,34,.,70,.
O=C(NC1CCCCC1)c1cc(-c2ccc(F)cc2)on1,.,.,.,.,39
Cc1ccc(NC(=O)c2cnn3c(C(F)F)cc(-c4ccccc4)nc23)cc1F,/,/,/,/,.
Cc1cccc(C(=O)Nc2ccc(C(=O)OCc3cc(=O)n4c(C)csc4n3)cc2)c1,/,/,/,.,.
Cc1c(C(=O)N(C)C)sc2c1c(=O)n(-c1ccc(Cl)c(Cl)c1)c(=O)n2CC(=O)N1CCCCC1C (configuration not stated),/,/,/,.,.
NC1=C(Cl)C(=O)c2ccc(S(N)(=O)=O)cc2C1=O,.,/,58.5,/,/
C=CCc1ccccc1OCC(O)CN1CCN(Cc2ccc3c(c2)OCO3)CC1 (configuration not stated),.,64,.,.,.
CC(C)c1ccc(S(=O)(=O)c2nnn3c2nc(N2CCOCC2)c2sccc23)cc1,/,/,/,.,.
O=C(Nc1ccccc1)Nc1cccc2cccnc12,.,.,.,.,33.8
SMILES,D2 ag-1,D2 antag,D2 PAM-1,D2 ag-2,D2 PAM-2
CCCCNCCOCCOc1ccc(Cl)cc1Br,.,72.3,.,.,.
N/C(=N\OC(=O)c1cccs1)c1cccnc1,?,.,?,.,.
CC1(C)CC(=O)C2=C(C1)N1C(=C(C#N)C2c2ccc(Cl)cc2)N=C(N)c2ccccc21 (configuration not stated),.,.,.,.,.
Cc1ccc(N2CC(C(=O)Nc3cccnc3)CC2=O)cc1C (configuration not stated),.,31.1,.,.,.
COC(=O)c1ccc(-n2c(/C=C\c3cccc(Br)c3)nc3ccccc3c2=O)cc1,/,/,/,.,.
Cc1ccc(SCCOCCN2CC(C)OC(C)C2)cc1 (configuration not stated),.,.,.,.,.
Cc1c(C)n(Cc2ccc(F)cc2)c2ccc(C(=O)N3CCN(c4ccc(F)cc4)CC3)cc12,/,/,/,/,.
COC(=O)c1ccc(CN2CCC(CO)(Cc3cccc(OC)c3)CC2)cc1,.,37,.,.,.
CC(=O)NC/C(C)=N\Nc1ccc([N+](=O)[O-])cc1,.,.,.,.,.
CCOC(=O)c1c(C)[nH]c(C(=O)Cn2c(=O)oc3ccccc32)c1C,.,.,.,.,.
Cc1cc(Nc2cccc([N+](=O)[O-])c2)n2c(nc3ccccc32)c1C#N,.,35,.,.,.
CSc1cccc(NC(=S)N(CCCN2CCCC(C)C2)Cc2cccs2)c1 (configuration not stated),.,45.6,.,.,.
O=C(CN1CCCN(S(=O)(=O)c2ccc(Br)cc2)CC1)Nc1cccc(C(F)(F)F)c1,/,/,/,.,.
CCN(CCCNC(=O)c1cc2c(=O)[nH]c3ccc(C)cc3c2s1)Cc1ccccc1,/,/,/,/,.
O=C1NC(NS(=O)(=O)c2ccccc2)(C(F)(F)F)C(=O)N1c1ccc(F)cc1 (configuration not stated),.,33,.,.,.
COC(=O)c1cc(NC(=O)c2cccc(Cl)c2)c(=O)oc1/C=C/Nc1cc(C)cc(C)c1,/,.,/,41,.
O=C1/C(=C\c2cc([N+](=O)[O-])ccc2O)SC(=S)N1Cc1ccc(Cl)cc1,.,.,.,89.5,.
CCC(C(=O)NCCc1ccc(OC)c(OC)c1)n1nc(C)c2sc3ccccc3c2c1=O (configuration not stated),/,/,/,/,.
Cc1ccc(NC(=S)N2CCC(c3ccccc3)C2)c(Cl)c1 (configuration not stated),.,30,.,.,.
CN1CCN(c2ccccc2NC(=O)COc2ccc(Cl)cc2)CC1,.,30,.,.,.
CC1CCc2sc(C(=O)NC3CCN(Cc4ccccc4)CC3)cc2C1 (configuration not stated),.,83,.,.,.
CCOc1ccc(CN2CCC(Cc3ccccc3)CC2)cc1,.,30,.,.,.
O=C1C(=O)c2c(C(=O)c3ccccc3)coc2-c2ccccc21,?,.,71,.,.
Cc1ccc(NC(=O)c2nc[nH]c2C(=O)NC2CCN(C(=O)OC(C)(C)C)CC2)cc1,.,/,.,/,/
CCCCc1ccc(-n2nc3ccc(NC(=O)c4cc5ccccc5o4)cc3n2)cc1,/,/,/,.,.
Nc1nc(Nc2cccc(F)c2)nc(N2CCOCC2)c1[N+](=O)[O-],.,.,.,.,.
CNC(=O)C1CCC(Cn2c(=O)c3sccc3n(Cc3ccccc3)c2=O)CC1 (configuration not stated),/,/,/,.,.
O=C(c1ccc(=O)[nH]c1)N1CCN(S(=O)(=O)c2ccccc2)CC1,.,31,.,.,.
CCC1=C(OC(=O)N(CC)CC)N2C(=O)OC(=NCCOC)[C@]2(Cc2ccccc2)[C@H]2C1=CC[C@H]1C(=O)NC(=O)[C@H]12,.,51.7,.,.,.
